Tests used:
Test in all cases: log2 ratio of Biotin-Ahx-Ub-VS probe labelling (fragment/DMSO); higher = less target engagement (more negative = stronger competition), active = hit call of the paper (q ≤ 0.05, log2 ratio ≤ -1)
Conditions in all cases: compound concentration: 200 uM; treatment time: 3 h
USP34 = USP34 (UniProt Q70CQ2)
Outline: (§1)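 Labelled DUBs were enriched with NeutrAvidin, digested with LysC and trypsin, and run by diaPASEF LC-MS/MS. The labelling used Biotin-Ahx-Ub-VS at 0.5 µM final for 1 h on HEK293T lysate (495 µg per sample) previously treated in triplicate with fragment at 200 µM or vehicle for 3 h. Values are average log2 fragment/vehicle ratios by unpaired t-test on global-median-normalised Spectronaut quantities of proteins with ≥2 unique peptides.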

USP36 = target: T1, USP36 (UniProt Q9P275)
T1 sequence (whole entry): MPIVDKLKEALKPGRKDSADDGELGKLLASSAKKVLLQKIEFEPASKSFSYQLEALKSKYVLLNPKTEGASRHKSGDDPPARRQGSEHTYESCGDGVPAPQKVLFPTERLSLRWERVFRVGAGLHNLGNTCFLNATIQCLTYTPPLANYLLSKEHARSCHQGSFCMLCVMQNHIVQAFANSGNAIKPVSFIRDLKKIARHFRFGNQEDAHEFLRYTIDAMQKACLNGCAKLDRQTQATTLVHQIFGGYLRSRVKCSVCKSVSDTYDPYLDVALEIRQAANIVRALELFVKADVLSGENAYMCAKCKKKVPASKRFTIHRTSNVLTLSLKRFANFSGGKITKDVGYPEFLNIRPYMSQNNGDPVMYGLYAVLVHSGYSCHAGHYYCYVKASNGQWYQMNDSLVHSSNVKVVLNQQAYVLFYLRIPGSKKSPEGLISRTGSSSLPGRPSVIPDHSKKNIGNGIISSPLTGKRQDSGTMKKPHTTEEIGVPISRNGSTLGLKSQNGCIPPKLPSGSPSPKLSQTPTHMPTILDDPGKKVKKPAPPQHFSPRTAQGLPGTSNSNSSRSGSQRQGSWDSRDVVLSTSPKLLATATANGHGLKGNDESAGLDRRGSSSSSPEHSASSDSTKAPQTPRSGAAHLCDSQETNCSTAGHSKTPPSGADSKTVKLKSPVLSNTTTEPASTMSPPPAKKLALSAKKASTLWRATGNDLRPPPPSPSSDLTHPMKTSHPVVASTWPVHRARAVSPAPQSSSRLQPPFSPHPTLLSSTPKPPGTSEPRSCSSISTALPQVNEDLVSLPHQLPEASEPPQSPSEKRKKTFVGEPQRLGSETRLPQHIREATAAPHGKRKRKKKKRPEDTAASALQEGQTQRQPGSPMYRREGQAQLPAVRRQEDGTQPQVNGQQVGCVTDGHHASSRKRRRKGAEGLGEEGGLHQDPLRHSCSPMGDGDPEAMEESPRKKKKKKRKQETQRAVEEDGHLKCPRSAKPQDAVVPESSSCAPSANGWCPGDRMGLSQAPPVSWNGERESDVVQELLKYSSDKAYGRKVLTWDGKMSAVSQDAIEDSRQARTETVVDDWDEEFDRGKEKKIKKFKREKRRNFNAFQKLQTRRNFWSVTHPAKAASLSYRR
Outline: as §1

USP38 = target: T2, USP38 (UniProt Q8NB14)
T2 sequence (whole entry): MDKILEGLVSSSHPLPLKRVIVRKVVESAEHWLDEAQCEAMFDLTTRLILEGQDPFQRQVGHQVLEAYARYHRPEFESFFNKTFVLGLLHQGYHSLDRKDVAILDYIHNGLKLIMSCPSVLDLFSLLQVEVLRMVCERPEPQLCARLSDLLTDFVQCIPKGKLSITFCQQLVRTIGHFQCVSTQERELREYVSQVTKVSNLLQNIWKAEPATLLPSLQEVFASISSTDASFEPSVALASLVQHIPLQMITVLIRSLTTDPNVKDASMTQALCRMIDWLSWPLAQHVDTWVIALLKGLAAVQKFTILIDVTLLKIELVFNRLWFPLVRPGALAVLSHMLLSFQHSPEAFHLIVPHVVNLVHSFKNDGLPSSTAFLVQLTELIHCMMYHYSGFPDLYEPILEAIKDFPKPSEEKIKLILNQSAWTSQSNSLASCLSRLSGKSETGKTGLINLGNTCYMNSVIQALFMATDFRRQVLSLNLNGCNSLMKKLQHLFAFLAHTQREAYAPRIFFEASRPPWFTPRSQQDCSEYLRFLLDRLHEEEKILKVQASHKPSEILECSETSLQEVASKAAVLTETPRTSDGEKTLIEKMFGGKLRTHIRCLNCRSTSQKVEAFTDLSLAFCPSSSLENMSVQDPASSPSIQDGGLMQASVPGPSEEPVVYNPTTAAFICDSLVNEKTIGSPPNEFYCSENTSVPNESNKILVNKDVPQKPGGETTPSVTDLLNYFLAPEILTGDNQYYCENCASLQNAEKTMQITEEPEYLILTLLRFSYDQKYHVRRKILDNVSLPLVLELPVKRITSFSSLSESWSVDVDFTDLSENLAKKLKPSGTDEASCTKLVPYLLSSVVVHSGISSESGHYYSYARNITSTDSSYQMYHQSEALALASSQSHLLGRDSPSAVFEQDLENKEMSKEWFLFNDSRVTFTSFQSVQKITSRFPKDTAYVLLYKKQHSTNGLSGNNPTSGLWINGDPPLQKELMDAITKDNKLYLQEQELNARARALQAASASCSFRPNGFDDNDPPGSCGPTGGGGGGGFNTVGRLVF
Outline: as §1

USP39 = target: T3, USP39 (UniProt Q53GS9)
T3 sequence (whole entry): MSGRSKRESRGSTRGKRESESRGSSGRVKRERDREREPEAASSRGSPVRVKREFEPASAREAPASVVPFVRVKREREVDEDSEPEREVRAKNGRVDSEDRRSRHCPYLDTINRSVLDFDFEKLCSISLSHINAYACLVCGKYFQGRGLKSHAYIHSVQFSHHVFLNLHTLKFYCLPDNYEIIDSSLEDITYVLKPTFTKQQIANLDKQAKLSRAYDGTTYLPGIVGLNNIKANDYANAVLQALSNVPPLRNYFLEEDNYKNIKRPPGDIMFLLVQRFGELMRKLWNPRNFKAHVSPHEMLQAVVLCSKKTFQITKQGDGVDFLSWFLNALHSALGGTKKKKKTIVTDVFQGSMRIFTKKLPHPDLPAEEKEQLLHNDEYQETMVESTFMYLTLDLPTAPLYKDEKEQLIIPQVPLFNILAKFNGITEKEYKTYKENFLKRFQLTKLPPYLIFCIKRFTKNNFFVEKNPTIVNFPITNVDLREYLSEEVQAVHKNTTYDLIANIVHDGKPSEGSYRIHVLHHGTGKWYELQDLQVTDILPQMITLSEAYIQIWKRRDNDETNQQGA
Outline: as §1

USP4 = target: T4, USP4 (UniProt Q13107)
T4 sequence (whole entry): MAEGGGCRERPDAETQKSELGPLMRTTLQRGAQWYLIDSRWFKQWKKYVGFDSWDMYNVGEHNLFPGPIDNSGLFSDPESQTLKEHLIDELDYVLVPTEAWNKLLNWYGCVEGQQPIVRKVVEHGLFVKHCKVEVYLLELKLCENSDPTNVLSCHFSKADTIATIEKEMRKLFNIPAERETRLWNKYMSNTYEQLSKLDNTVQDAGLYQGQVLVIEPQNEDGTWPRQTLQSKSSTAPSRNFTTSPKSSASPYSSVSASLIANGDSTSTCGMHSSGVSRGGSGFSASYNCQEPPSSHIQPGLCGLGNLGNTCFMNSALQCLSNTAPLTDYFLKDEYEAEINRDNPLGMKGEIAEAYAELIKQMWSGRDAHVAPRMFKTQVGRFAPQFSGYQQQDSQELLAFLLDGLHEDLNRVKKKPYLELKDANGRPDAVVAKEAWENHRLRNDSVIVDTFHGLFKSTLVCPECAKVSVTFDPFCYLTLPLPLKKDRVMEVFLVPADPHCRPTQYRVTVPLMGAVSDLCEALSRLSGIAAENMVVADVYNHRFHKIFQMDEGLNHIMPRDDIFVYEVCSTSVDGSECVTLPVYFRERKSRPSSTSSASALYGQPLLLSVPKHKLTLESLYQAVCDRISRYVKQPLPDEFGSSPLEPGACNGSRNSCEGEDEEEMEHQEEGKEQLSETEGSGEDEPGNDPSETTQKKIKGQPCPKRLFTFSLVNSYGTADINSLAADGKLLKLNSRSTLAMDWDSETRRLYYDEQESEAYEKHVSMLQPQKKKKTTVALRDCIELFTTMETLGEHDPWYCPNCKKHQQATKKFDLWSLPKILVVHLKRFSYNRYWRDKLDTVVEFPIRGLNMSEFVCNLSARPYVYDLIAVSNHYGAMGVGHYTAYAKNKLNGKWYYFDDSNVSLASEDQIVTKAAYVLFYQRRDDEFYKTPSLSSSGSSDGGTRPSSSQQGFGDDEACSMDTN
Outline: as §1

Measured: log2 ratio of Biotin-Ahx-Ub-VS probe labelling

Sequence of USP34 (Q70CQ2 whole entry, the tested form may be a part): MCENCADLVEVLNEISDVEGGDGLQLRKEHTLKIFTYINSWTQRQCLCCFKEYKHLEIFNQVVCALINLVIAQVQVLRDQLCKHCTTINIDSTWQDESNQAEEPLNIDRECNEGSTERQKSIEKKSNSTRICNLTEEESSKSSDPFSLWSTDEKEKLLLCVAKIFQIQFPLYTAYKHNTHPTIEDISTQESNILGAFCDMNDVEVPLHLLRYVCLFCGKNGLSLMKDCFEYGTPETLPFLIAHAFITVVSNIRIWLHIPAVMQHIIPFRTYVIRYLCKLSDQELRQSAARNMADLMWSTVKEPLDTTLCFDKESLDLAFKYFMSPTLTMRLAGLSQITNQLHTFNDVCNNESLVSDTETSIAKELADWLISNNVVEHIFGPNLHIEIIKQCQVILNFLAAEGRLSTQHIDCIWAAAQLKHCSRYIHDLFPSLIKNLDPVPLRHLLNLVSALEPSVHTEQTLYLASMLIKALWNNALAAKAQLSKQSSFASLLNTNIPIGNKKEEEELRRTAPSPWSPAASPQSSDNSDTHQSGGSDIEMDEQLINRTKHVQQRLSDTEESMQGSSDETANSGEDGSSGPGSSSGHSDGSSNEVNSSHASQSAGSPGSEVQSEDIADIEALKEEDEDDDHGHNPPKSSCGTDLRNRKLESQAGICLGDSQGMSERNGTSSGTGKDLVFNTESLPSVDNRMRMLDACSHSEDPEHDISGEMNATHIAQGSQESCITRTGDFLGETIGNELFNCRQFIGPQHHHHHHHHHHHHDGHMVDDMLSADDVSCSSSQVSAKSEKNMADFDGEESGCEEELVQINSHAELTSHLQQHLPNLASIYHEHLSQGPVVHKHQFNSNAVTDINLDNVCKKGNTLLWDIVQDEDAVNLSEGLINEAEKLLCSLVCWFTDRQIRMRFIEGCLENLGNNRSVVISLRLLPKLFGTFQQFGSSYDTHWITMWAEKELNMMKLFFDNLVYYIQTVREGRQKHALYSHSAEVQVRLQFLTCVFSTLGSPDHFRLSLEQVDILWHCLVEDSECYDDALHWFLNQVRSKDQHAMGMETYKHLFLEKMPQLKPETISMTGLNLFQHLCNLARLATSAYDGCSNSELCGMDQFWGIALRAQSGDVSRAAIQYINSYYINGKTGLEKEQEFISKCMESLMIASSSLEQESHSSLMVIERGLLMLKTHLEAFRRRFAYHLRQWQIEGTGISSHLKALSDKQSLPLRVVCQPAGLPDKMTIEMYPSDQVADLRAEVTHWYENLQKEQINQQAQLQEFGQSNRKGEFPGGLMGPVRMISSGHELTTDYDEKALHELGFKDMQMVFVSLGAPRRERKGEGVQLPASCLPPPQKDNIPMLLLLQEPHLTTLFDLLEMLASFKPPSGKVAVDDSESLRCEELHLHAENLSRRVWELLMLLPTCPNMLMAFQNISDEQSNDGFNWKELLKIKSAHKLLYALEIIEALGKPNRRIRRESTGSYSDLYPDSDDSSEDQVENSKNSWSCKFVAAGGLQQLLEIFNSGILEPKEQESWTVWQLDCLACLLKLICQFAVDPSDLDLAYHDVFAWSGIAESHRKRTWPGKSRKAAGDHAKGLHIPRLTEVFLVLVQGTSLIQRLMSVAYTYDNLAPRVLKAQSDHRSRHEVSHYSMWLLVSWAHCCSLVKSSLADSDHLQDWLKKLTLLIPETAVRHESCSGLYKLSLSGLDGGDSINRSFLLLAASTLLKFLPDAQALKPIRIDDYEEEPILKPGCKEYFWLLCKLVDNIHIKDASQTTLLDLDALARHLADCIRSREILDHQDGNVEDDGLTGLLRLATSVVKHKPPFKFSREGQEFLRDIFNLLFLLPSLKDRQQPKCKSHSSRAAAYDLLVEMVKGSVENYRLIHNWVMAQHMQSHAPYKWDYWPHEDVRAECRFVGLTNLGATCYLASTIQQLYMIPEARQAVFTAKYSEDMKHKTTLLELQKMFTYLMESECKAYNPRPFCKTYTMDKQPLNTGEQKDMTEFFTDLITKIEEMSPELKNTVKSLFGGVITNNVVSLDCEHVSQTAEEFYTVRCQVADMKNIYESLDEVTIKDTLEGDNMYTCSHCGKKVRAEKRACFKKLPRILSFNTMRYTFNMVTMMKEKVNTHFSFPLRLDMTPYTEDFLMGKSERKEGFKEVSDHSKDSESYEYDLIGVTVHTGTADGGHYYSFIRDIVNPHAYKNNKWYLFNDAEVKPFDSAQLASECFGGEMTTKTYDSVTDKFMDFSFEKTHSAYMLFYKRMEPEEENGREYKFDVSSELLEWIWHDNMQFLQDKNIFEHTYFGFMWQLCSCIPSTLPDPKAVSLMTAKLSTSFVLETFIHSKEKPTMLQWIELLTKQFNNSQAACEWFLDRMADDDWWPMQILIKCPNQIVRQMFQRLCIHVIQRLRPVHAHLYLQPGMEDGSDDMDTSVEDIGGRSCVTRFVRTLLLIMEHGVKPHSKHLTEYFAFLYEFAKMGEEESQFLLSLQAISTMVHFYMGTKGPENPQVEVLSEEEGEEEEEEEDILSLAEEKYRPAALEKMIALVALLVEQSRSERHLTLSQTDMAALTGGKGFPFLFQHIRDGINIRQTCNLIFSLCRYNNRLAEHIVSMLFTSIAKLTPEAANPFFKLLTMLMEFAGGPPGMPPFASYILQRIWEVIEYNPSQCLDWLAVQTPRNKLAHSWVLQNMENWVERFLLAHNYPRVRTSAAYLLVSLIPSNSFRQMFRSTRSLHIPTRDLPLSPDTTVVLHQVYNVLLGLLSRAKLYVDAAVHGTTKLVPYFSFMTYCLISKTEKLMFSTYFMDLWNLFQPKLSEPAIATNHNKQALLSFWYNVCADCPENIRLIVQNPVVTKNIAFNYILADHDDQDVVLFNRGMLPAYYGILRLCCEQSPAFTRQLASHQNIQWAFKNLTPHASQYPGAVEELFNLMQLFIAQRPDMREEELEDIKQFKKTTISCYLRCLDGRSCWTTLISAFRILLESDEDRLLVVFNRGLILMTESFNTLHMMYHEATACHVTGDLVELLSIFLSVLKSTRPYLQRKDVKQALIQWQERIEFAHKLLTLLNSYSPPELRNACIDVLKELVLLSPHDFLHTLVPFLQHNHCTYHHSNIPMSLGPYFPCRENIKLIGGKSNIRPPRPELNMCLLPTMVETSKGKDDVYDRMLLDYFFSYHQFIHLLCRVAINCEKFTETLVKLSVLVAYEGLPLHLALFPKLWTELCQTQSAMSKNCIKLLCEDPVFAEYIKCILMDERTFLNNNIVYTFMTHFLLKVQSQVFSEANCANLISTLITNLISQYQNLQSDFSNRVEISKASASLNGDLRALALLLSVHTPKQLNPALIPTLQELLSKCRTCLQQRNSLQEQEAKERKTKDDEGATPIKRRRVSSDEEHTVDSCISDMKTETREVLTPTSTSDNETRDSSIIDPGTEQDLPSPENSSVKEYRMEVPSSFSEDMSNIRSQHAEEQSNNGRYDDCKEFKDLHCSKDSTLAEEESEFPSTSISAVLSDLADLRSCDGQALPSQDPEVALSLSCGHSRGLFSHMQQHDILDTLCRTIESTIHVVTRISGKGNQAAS

Cc1nc(CN2CCCN(C(=O)CCl)CC2)no1.Cl
inactive: USP34 0.0178 | USP36 -0.0476 | USP38 0.0657 | USP39 -0.161 | USP4 0.31

Source: the supplement of paper PMC11732987, “Enantioselective OTUD7B fragment discovery through chemoproteomics screening and high-throughput optimisation” (Communications Chemistry, 2025)
